Laboratory results published in PMC5540273 (PLoS ONE, 2017).

Key:
Conditions in all cases: concentration: 1 μM, replicates: in singlicate; n = 1
CLK2 = test system: CLK2
CLK3 = test system: CLK3
CLK4 = test system: CLK4
CSF1R-autoinhibited = test system: CSF1R-autoinhibited
CSF1R = test system: CSF1R
CSK = test system: CSK
CSNK1A1L = test system: CSNK1A1L
CSNK1A1 = test system: CSNK1A1
CSNK1D = test system: CSNK1D
CSNK1E = test system: CSNK1E
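Further: KINOMEscan kinase panel screen.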

| Structure (SMILES) | %Inh (CLK2) | %Inh (CLK3) | %Inh (CLK4) | %Inh (CSF1R-autoinhibited) | %Inh (CSF1R) | %Inh (CSK) | %Inh (CSNK1A1L) | %Inh (CSNK1A1) | %Inh (CSNK1D) | %Inh (CSNK1E) |
| --- | --- | --- | --- | --- | --- | --- | --- | --- | --- | --- |
| Cl.N#CCc1ccc(Nc2nccc(Nc3ccc(Oc4ccccc4)cc3)n2)cc1 [GW639905] | 9% | 0% | 3% | 7% | 35% | 31% | 0% | 0% | 0% | 8% |
| O=C(Nc1n[nH]c2nc(-c3cccc(O)c3)ccc12)C1CC1 [SB-711805] | 20% | 16% | 0% | 0% | 0% | 100% | 6% | 0% | 11% | 34% |
| Nc1ncc(-c2ccc3nccc(-c4ccncc4)c3c2)cc1S(=O)(=O)N1CCCCC1 [GSK1693850] | 67% | 49% | 72% | 0% | 4% | 0% | 0% | 0% | 24% | 54% |
| Cc1ccc(Nc2ccnc(Nc3ccc(C)c(F)c3)n2)cc1O.Cl [GW582868] | 86% | 3% | 14% | 25% | 29% | 0% | 12% | 0% | 0% | 19% |
| Cl.O=C(Nc1ccc(Oc2ccc3[nH]c(NC(=O)c4ccco4)nc3c2)cc1)Nc1cc(C(F)(F)F)ccc1F [GW683134] | 0% | 0% | 61% | 0% | 99.8% | 0% | 0% | 2% | 10% | 0% |
| COc1cccc(-c2nc(-c3ccccc3)[nH]c2-c2ccncc2)c1 [SB-610250] | 0% | 27% | 8% | 0% | 2% | 0% | 19% | 47% | 66% | 68% |
| COc1ccc(NC(=O)c2ccoc2)cc1-c1ccc(C(=O)NCC2CC2)cc1 [GW810437] | 16% | 0% | 6% | 3% | 7% | 0% | 8% | 0% | 0% | 3% |
| Nc1ncnc2scc(-c3ccc(NC(=O)Cc4cc(F)ccc4F)cc3)c12.O=C(O)C(F)(F)F [SB-731254-M] | 0% | 14% | 12% | 79% | 100% | 9% | 6% | 15% | 29% | 0% |
| c1ccc(Oc2ccc(Nc3ccnc4cc(-c5ccc(CN6CCCCC6)o5)ccc34)cc2)nc1 [GW567143] | 0% | 0% | 6% | 0% | 54% | 71% | 12% | 1% | 10% | 13% |
| COc1cc(Nc2nccc(N3CCC(NC(=O)Nc4ccc5c(c4)OCO5)C3)n2)cc(OC)c1OC (stereo not shown) [GSK1379766] | 0% | 2% | 0% | 0% | 41% | 0% | 0% | 0% | 0% | 20% |
| N#Cc1cnc2cc(-c3cnc(CNCCN4CCOCC4)s3)ccc2c1Nc1ccc(Oc2ccccc2)cc1 [GW664114] | 0% | 0% | 95.2% | 17% | 19% | 96.7% | 7% | 0% | 0% | 39% |
| CS(=O)(=O)c1cccc(CNc2nc(Nc3ccc4c(c3)CCC(=O)N4)ncc2C(F)(F)F)c1 | 22% | 0% | 24% | 0% | 20% | 1% | 0% | 0% | 0% | 0% |
| Cc1cccc(Nc2nc(NCCN)ncc2C(N)=O)c1 [GSK1292139] | 22% | 47% | 0% | 23% | 88% | 22% | 76% | 72% | 52% | 84% |
| Nc1cccc(-c2ccc3c(N)n[nH]c3c2)c1 [GSK2193613] | 10% | 0% | 64% | 17% | 2% | 0% | 13% | 0% | 8% | 5% |
| CN(c1ccc(NC(=O)Nc2cccc(Cl)c2)cc1)c1ccnc(N)n1.Cl [GW830707] | 0% | 0% | 0% | 0% | 99.5% | 7% | 0% | 0% | 18% | 0% |
| Cc1ccc(-c2ccc3occ(-c4ccc(S(C)=O)cc4)c3c2)nn1 (stereo not shown) | 0% | 0% | 70% | 13% | 0% | 1% | 0% | 0% | 0% | 0% |
